FBA Mtb inh – inhibits M. tuberculosis FBA enzyme; P9WQA3; purified M. tuberculosis FBA, fluorescence read-out; inhibition, % at 1 µM; hit rate 2.3% among 360,000
Target sequence (P9WQA3 whole entry, looked up): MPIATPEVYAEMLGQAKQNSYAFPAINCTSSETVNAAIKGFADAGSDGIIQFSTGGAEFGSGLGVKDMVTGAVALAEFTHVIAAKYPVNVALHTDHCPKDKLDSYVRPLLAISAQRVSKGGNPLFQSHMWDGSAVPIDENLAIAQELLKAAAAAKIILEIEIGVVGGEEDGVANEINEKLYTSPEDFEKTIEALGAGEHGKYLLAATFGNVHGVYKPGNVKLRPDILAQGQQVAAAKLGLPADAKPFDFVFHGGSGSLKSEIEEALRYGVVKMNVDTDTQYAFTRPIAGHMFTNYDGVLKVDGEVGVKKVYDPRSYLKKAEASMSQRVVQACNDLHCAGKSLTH
CCHFV vOTU inh – blocks the CCHF virus ovarian tumor domain protease. CCHFV vOTU protease, Pep-AMC fluorescence. inhibition, % at 11.5 µM. hit rate 0.55% among 370,000. AID 651958; in the data active = inhibition above about 30%
MazEF act – MazEF (E. coli) toxin RNase activation. activation, % at 20 µM. AID 504720. hit rate 0.32% among 350,000. FAM/BHQ RNA-DNA oligo cleavage fluorescence, 5 h; in the data active = activation above about 50%
Target sequence (P0AE70 whole entry, looked up): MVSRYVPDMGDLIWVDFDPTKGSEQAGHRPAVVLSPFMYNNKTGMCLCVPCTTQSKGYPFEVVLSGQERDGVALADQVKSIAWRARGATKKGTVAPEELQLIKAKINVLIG
GDH-TPI counter-1 – counter-screen for M. tuberculosis FBA inhibitors: GDH-TPI coupled enzymes. GDH-TPI coupled enzyme counterscreen, NADH absorbance. inhibition, % at 4.8 µM. hit rate 1.2% among 360,000. AID 588335; in the data active = inhibition above about 30%
Mtb bLac sens – beta-lactam sensitization of Mtb H37Rv; M. tuberculosis H37Rv growth with meropenem, percent inhibition; inhibition, % at 25 µM; hit rate 0.27% among 330,000; AID 434955; call rule not given here;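 note: growth measured after seven days incubation then overnight dye step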
Mtb FBA confirm – confirmation of M. tuberculosis fructose-bisphosphate aldolase inhibitors. shares compounds with FBA Mtb inh. purified M. tuberculosis FBA, fluorescence read-out. hit rate 78% among 5,600. inhibition, % at 1 µM
GDH-TPI counter-2 – inhibits GDH-TPI coupling enzymes, flagging Mtb FBA hits; shares compounds with FBA Mtb inh; GDH-TPI coupled enzyme counterscreen, fluorescence; inhibition, % at 1 µM; hit rate 81% among 5,600; AID 652141; in the data active = inhibition above about 10%
GDH-TPI DR – GDH-TPI dose response counter-screen for Mtb FBA | hit rate 79% among 170 | IC50, µM | shares compounds with FBA Mtb inh | AID 652145 | GDH-TPI coupled enzyme assay, fluorescence, artifact counterscreen; call rule not given here
Hits are given with their value; 0 = inactive; ? = inconclusive; - = not tested or not shown; + = active, no number. An excerpt weighted towards active compounds, which were near 4% of everything screened. Cut-off read from the data, not from the text of the source, unless noted: active = inhibition above about 27%; inactive = the rest.

SMILES	FBA Mtb inh	CCHFV vOTU inh	MazEF act	GDH-TPI counter-1	Mtb bLac sens	Mtb FBA confirm	GDH-TPI counter-2	others
O=c1cc[nH]c2c1ccc1c(=O)cc[nH]c12	0	0	0	0	0	-	-
COc1cc(=O)oc(C=O)c1C	-	0	-	-	-	-	-
COc1ccc(N2C(=O)c3ccccc3NC2c2ccc(NC(C)=O)cc2)c(OC)c1 (stereo not given)	42.3	0	0	0	0	91.1	63.8
CCOC(=O)c1nc(-c2ccccc2)oc1N1CCOCC1	97	0	0	0	0	120	95
Cc1ccccc1CS(=O)(=O)Cc1ccc(C(=O)Nc2ccc(F)cc2)o1	-	0	-	-	-	-	-
COCCNC(=S)N/N=C/c1ccc(N2CCOCC2)cc1	46	0	0	31	0	+	+
Oc1ccccc1Cn1c(-c2ccccc2O)nc2ccccc21	0	0	0	0	0	-	-
COc1cccc(Nc2ccc(C(=O)O)cc2N)c1	61.9	0	0	0	0	49.1	49.0
CCOc1ccccc1NC(=O)CCC(=O)Nc1ccc2nc(N3CCN(C)CC3)cc(C)c2c1	30.9	0	0	0	0	130.4	121.7
CCOc1ccc2c(C)cc(=O)oc2c1OCC	0	0	0	0	0	-	-
CC(=O)c1cc(F)c(N2CCN(C(=O)COc3ccccc3F)CC2)cc1C	38	0	0	0	0	0	0
CC(C)(C)OC(=O)NCc1cc(F)ccc1/C=C/S(=O)(=O)NCc1ccc(F)cc1	-	0	-	-	-	-	-
CC(C)C[C@@H]1COc2cc(NC3CC3)ccc2S(=O)(=O)N1	-	0	-	-	-	-	-
O=C(NNC(=O)[C@H]1CC=CC[C@H]1C(=O)O)c1ccc(Cl)cc1Cl	0	0	0	0	0	-	-
O=C(NC1CCCC1)c1ccc2c(c1)N(Cc1ccc(F)cc1)CCS2	71.7	0	0	0	0	0	0
Nc1ccc(C#Cc2ccc3oc4ccccc4c(=O)c3c2)cc1	0	0	0	0	0	-	-
CCCC(=O)Nc1ccc2c(c1)c1ccccc1n2CC	0	0	0	0	0	-	-
O=C(c1ccc(Cl)cc1)N1CCC(Oc2cccnc2)CC1	-	0	-	-	-	-	-
CCCCN(CC)CCNC(=O)c1cc2c(=O)n(C)c3ccccc3c2s1	49	0	0	0	0	181	144
N#Cc1c(-c2cccc(Cl)c2)[nH]c(=S)[nH]c1=O	0	0	0	0	0	-	-
O=C(COc1ccc2c3c(c(=O)oc2c1)CCCC3)NC(Cc1ccc(Cl)cc1)C(=O)O (stereo not given)	67.0	0	0	0	0	124.3	100.5
COC(=O)C1=C(C)N(C)C(=NCc2ccc3c(c2)OCO3)NC1c1ccc(Cl)cc1 (stereo not given)	-	0	-	-	-	-	-
CCOC(=O)c1n[nH]n2c1nc(=O)c1ccccc12	32.5	0	0	0	0	116.3	108.3
Cn1c(=O)c2cc(NC(=S)NC3CCCCC3)ccc2n1-c1ccccc1	42.0	0	-	0	-	76.3	81.0
Cc1cc(C)n2cc(CSc3nnnn3-c3ccccc3C)nc2n1	0	0	0	0	0	-	-
SMILES	FBA Mtb inh	CCHFV vOTU inh	MazEF act	GDH-TPI counter-1	Mtb bLac sens	Mtb FBA confirm	GDH-TPI counter-2	others
CCCCN(C)C(=O)CCC(=O)Nc1ccc2nc(N3CCOCC3)cc(C)c2c1	49.2	0	0	0	0	154.0	124.7
COc1cc2[nH]c(C(=O)Nc3ccc4c(c3)OCCO4)cc2c(OC)c1OC	0	0	0	0	0	-	-
CC(C)OC(=O)c1cc2c(ccn2C)n1CC(=O)N1CCC(Cc2ccccc2)CC1	0	0	0	0	0	-	-
CCC(=O)Nc1ccc2c(c1)nc1n2CCN(C2CCCCC2)C1	62	0	0	0	0	92	91
CCN(CC)c1ccc2cc(-c3nc4ccccc4[nH]3)c(=O)oc2c1	0	-	-	0	0	-	-
CCN(CC)c1ccc2cc(-c3nnc(-c4ccccc4)o3)c(=O)oc2c1	33.6	0	900.0	0	0	145.8	104.7
CCC(=O)N1CCN(c2ccc(-n3c(=O)ccc4cnc5ccc(-c6cnc7ccccc7c6)cc5c43)cc2C(F)(F)F)CC1	-	0	-	-	-	-	-
Cc1cc(C)n(-c2nc(NCc3cccnc3)c3c4c(sc3n2)COC(C)(C)C4)n1	62.9	0	0	0	0	80.5	62.7
C=CCn1c(SCC(=O)Nc2ccccc2-c2ccccc2)nnc1-c1ccccc1	-	0	-	-	-	-	-
COc1ccc2cc(C(=O)C3CCCN(C(=O)CCc4ccccn4)C3)ccc2c1 (stereo not given)	95.8	0	0	0	0	94.3	61.7
COc1ccc(CC(=O)Nc2ccc(-c3cn4ccccc4n3)cc2)cc1	65.5	0	0	0	0	+	+
Cc1cc(C)n2cc(CSc3ncccc3C(=O)O)nc2n1	82	0	0	0	0	199	179
CCCC1S/C(=N/N=C/c2cccs2)NC1=O (stereo not given)	0	0	0	0	0	-	-
Cc1ccc(-c2nc(C#N)c(N3CCC(C)CC3)o2)cc1	67.1	0	0	0	0	61.1	58.5
C[C@@H]1CCN(C2CC2)S(=O)(=O)c2c(cccc2N2CC[C@@H](N(C)C)C2)O1	-	0	-	-	-	-	-
COC(=O)[C@]12C[C@H](CC(=O)NCc3cccc(C(F)(F)F)c3)C(=O)N(Cc3ccco3)C1=C[C@H](C1CCCC1)O[C@@H]2C	-	0	-	-	-	-	-
COc1ccc(-c2c(NC(=O)C(C)C)n(C)c3ccccc3c2=O)cc1	36.7	0	0	0	?	+	+
Cc1ccc(CN2CCSc3ccc(C(=O)NCc4cccnc4)cc32)cc1	69	0	0	0	0	0	23
CN1CCCCC(NC(=O)c2ccc(F)cc2)C1=O (stereo not given)	-	0	-	-	-	-	-
Nc1ncc2c(n1)-c1ccccc1CC2	64	0	0	0	0	0	0
CCCCn1c(-c2ccc(OC)cc2)nc2c(=O)n(C)c(=O)[nH]c21	57.8	0	0	0	0	106.7	105.9
COc1cccc(C2CC=C(C(=O)O)CN2S(=O)(=O)c2ccc(C)cc2)c1 (stereo not given)	-	0	-	-	-	-	-
Cc1cc(N2CCC(C)CC2)nc2ccc(N3C(=O)CCC3=O)cc12	59	0	0	0	0	98	79
NC(N)=N/N=C/c1ccc(N(c2ccccc2)c2ccccc2)cc1	104.5	0	0	0	0	70.9	48.7
Cc1cccc(C(=O)NCCCn2ccnc2)c1C	0	0	0	0	0	-	-
CNC(=O)COC(=O)/C=C/c1nc2ccccc2s1	0	0	0	0	0	-	-
CCN(CC)C(=O)CC[C@@H]1CC[C@]2(CCCN(C(=O)c3ccno3)C2)O1	-	0	-	-	-	-	-
O=C1c2ccccc2NC(c2cccc(O)c2)N1Cc1ccco1 (stereo not given)	59.5	0	0	0	0	106.7	69.7

Compound activity as filed in PubChem.
